Assay outcomes from PubChem BioAssay.
aDG glyco act = increases alpha dystroglycan glycosylation. Pro5-aDG cells, alpha-DG glycosylation AlphaScreen (IIH6); 0% Pro5, 100% B10-LARGE cell signal. activation, % at 10 µM. 360,000 tested, 0.22% active. AID 624168;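 active = activation of at least 8% versus controls, or a plate z-score of at least 8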;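 also: Pro5 are CHO cells carrying HIG-tagged alpha-DG that lacks glycosylation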
GC-A act = GC-A (human) enzyme activation; HEK293 GC-A cells, cGMP TR-FRET, EC30 ANP; 0% at EC30 ANP, 100% saturating ANP; 370,000 tested, 0.14% active; activation, % at 10 µM; AID 1671463; P16066; in the data active = activation above about 40%
HSF-1 act = increases HSF-1 driven luciferase reporter signal | NIH3T3-HGL HSF-1 luciferase reporter, MG132, 8 h; 100% = twice DMSO control signal | 300,000 tested, 1.7% active | activation, % at 9 µM;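 active = mean replicate activation of at least 50% with a set share of replicates each reaching 50%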;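 also: 0% = median of the neutral control wells and 100% = twice that signal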
GC-B act = GC-B (human) receptor activation; P20594; HEK293-GC-B cells, CNP EC30, cGMP TR-FRET; 0% at EC30 CNP, 100% saturating CNP; activation, % at 10 µM; 370,000 tested, 0.11% active; AID 1920062;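 active = activation at 10 µM reaching about 35% in either raw or pattern-adjusted values, limit read from the data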
Dyrk1A ADPGlo = blocks rat Dyrk1A kinase activity; inhibition, % at 12.5 µM; 310,000 tested, 0.43% active; ADP-Glo luminescence, NFATc1 peptide; Q63470; in the data active = inhibition above about 50%;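 also: plate controls were vehicle with enzyme for no effect and no enzyme for full effect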
HSF1 inh = HSF1 inhibition; NIH3T3-HGL HSE-luciferase, MG132-induced, luminescence 8 h; stronger effect = lower value; AID 2098; 300,000 tested, 0.77% active; activity change, negative = inhibition, % at 7.5 µM (by protocol);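 active = more than half of replicate wells show activity change below -50%, luminescence cut by over half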;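 also: luciferase reports HSF-1 transcriptional activity via heat shock element; 0% = median of DMSO wells and -100% = zero luminescence signal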
An asterisk follows results filed as active; ? = inconclusive; / = no result shown. An excerpt weighted towards active compounds, which were near 2.5% of everything screened.

SMILES	aDG glyco act	GC-A act	HSF-1 act	GC-B act	Dyrk1A ADPGlo	HSF1 inh
COc1cccc(/C=N/Nc2nnc(C)n2N)c1O	0	-5	68*	-4	8	39
O=C1C=C(c2c(O)ccc3ccccc23)c2ccccc2C1=O	0	44*	/	49*	40	/
CC(C)(C)c1[nH]ncc1[N+](=O)[O-]	0	1	52*	-2	-4	9
Cc1ccc(C(=O)/C=C/c2ccc(-c3ccc(C)cc3)o2)cc1	0	5	56*	-3	4	27
COc1ccc(-c2cc(C(=O)N3CCCCCC3)c3ccccc3n2)c(OC)c1	0	2	79*	7	0	26
CCOC(=O)c1sc(/N=C/c2c(O)ccc3ccccc23)cc1C	0	0	-6	0	1	-14
O=C(NCc1cccc(OC(F)(F)F)c1)c1cccc2c1C(=O)c1ccc(-c3ccc(F)cc3OCc3ccccc3)cc1S2(=O)=O	0	1	/	3	4	/
COc1cc(/C=C/C(=O)N2CCOCC2)ccc1OCc1ccccc1	0	3	75*	-2	4	46
Nn1c(Cc2ccccc2F)nnc1SCCOc1ccc(Cl)cc1	0	7	2	1	0	2
CCOC(=O)CN1CC23C=CC(O2)C(C(=O)NC2CCCCC2)C3C1=O (stereo unspecified)	0	6	-92	1	-1	-89*
CC(C)(OC(=O)c1ccc(C(F)(F)F)cc1)c1cc2ccccc2c(=O)o1	0	0	/	6	2	/
COc1ccccc1Nc1nn2c(=O)c3ccc(C(=O)N4CCC(C)CC4)cc3nc2s1	-1	17	33	20	/	3
CCC1(CC)NC(=O)N(CC(=O)OCC(=O)NC(=O)c2ccccc2OC)C1=O	0	-2	-20	-1	13	-6
Cc1cccc(NC(=O)c2ccc(COc3ccc4ccccc4c3)o2)n1	0	-4	68*	-5	-2	51
O=C(O)c1ccc(N/N=C/c2cn(Cc3ccccc3F)c3ccccc23)cc1	0	0	-70	0	13	-64*
C/C(=N\OC(=O)NC(C)C)c1sc(-c2ccc(Cl)cc2)nc1C	1	8	?	-2	-6	27
Cc1cccc(C(=O)N/N=C/C(C)Cc2ccc3c(c2)OCO3)c1 (stereo unspecified)	0	0	/	-3	-1	/
CCn1c(=O)cc(SCC(=O)Nc2ccc(OC)c(OC)c2)c2ccccc21	0	3	4	6	5	3
Clc1ccc(-n2nnnc2SCc2c(-c3ccccc3)nc3sccn23)cc1	0	25	26	39*	-9	4
CCc1ccc(OCC(=O)Nc2ccc(-c3nc4ccccc4o3)c(O)c2)cc1	0	1	14	3	-2	7
CC(/C=N/NC(=O)c1cc(-c2ccc(Cl)cc2)nc2ccccc12)=C\c1ccco1	0	-7	-6	0	-6	-10
COc1ccc2c(COC(=O)CNS(=O)(=O)c3ccc(C)c(C)c3)cc(=O)oc2c1	0	3	/	-4	0	/
O=C(CSc1nc2ccccc2c(=O)[nH]1)NCc1ccc(Cl)cc1	0	0	-15	-4	11	0
O=C(CSc1nnc(CNC(=O)c2c(F)cccc2Cl)o1)NCCc1ccccc1	0	1	-1	3	-2	2
Cc1ccn2c(CNC(C)CCn3cccn3)c(C(=O)N3CCCCCC3)nc2c1 (stereo unspecified)	0	2	-6	-6	1	0
SMILES	aDG glyco act	GC-A act	HSF-1 act	GC-B act	Dyrk1A ADPGlo	HSF1 inh
Cn1ccc(C(=O)N/N=C/c2ccncc2)n1	0	-1	78*	1	3	35
COC(=O)c1c(C)oc2ccc(N(C(=O)Oc3ccccc3)S(=O)(=O)c3ccc(Cl)c([N+](=O)[O-])c3)cc12	0	/	72*	/	-15	60
COC(=O)c1ccc(NC(=O)c2ccccc2C(=O)Nc2ccc(C(=O)OC)cc2)cc1	0	5	-45	7	2	-30
Cc1c(NC(=O)c2ccc(Cl)c([N+](=O)[O-])c2)cccc1-n1cnnn1	0	2	/	0	/	/
COc1ccc(C(=O)Nc2cc3c(cc2Cl)OCCCO3)cc1	0	-8	53*	-6	11	39
C[C@@H]1CN([C@H](C)CO)C(=O)CCCn2nncc2CO[C@@H]1CN(C)S(=O)(=O)c1ccc(Cl)cc1	0	-1	/	1	/	/
Cc1cc2[nH]c(=O)c(=O)[nH]c2cc1S(=O)(=O)NC1CCCCC1C (stereo unspecified)	0	/	-8	/	57*	-6
COC(=O)C1=C(C)NC(C)=C(C(=O)OC)C1c1ccc(-c2cc(Cl)ccc2Cl)o1	0	-15	15	-3	-2	13
Cc1ccc2c(c1)sc1nc(=O)n(-c3ccccc3)c(=O)n12	0	-1	58*	0	-1	32
CCCCCCSc1cc(-c2nc3ccc(Cl)cn3c2NC2CCCCC2)ccc1OC	0	11	14	7	-10	9
Cc1cc(C(=O)Nc2nc(-c3ccccn3)cs2)ccc1[N+](=O)[O-]	4	3	-28	5	6	-31
CCn1c(-c2ccc(F)cc2)cnc1SCC(=O)N1CCc2ccccc21	/	/	70*	/	/	41
C[C@@H]1C[C@H]2[C@@H]3CCC4=CC(=O)C=C[C@]4(C)[C@@]3(F)[C@@H](O)C[C@]2(C)[C@@]1(O)C(=O)CO	1	5	-61	-2	-8	-53*
CC(C)(C)c1ccc(CSc2nnc(-c3ccccn3)n2Cc2ccco2)cc1	0	-8	38	-7	-10	13
CC(C)(C)C(=O)NCC12C=CC(O1)C1C(=O)N(c3ccccc3)C(=O)C12 (stereo unspecified)	2	/	203*	/	6	184
COc1ccc(OC)c(S(=O)(=O)N2CCCC(C)C2)c1 (stereo unspecified)	0	-3	-11	0	2	-6
Cc1[nH]c2ccccc2c1C(C[N+](=O)[O-])c1cccs1 (stereo unspecified)	0	1	-79	-4	2	-75*
O=C(NC1CCCC1)C(c1ccccc1)N(Cc1cccnc1)C(=O)Cc1cccs1 (stereo unspecified)	0	-6	55*	-7	-2	17
[O-][n+]1ccccc1SCc1ccccc1	0	1	4	2	-5	1
CC(C)(C)c1cc(C(c2cccnc2)N2CCN(CCO)CC2)cc(C(C)(C)C)c1O (stereo unspecified)	0	-32	76*	-16	3	63
O=C1c2ccccc2CN1c1ccccc1	0	-1	19	1	3	13
COc1ccc(NC(=O)n2ncc3c(C)cccc32)cc1	0	13	60*	-4	-1	39
